High-throughput results from PubChem.
A selection: hits, their analogues and other compounds. The true share with any hit is near 4.8%.
DAX1 inh-1: blocks DAX1 repression of SF-1 activated StAR promoter; HEK293T StAR-luciferase reporter, SF-1/DAX-1 repression relief; inhibition, % at 6.8 µM; actives 1.1% (n = 370,000);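 active = inhibition above the mean over all tested compounds plus 3 SD, cut at about 3.6% in these data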;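 note: higher inhibition means more luminescence from relief of DAX-1 repression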
ssDAF12 agonist: S. stercoralis DAF-12 activation, primary screen. HEK293 ssDAF-12/GRIP1 lit1-tk-luc reporter, luminescence; % of 3 µM dafachronic acid response. actives 1% (n = 370,000). activation, % at 6.8 µM;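 active = activation above the mean over all tested compounds plus 3 SD, cut at about 0.9% in these data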
hgDAF12 agonist: hgDAF-12 agonism, primary luciferase screen; HEK293 GAL4-hgDAF12 UAS-luciferase reporter, agonist luminescence; normalized to butyrate control; activation, % at 6.8 µM; actives 1.8% (n = 370,000); AID 687014;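 active = activation above a cutoff set at the mean of all screened compounds plus 3 SD, cut at about 10% in these data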
hcDAF12 agonist: activates DAF-12 receptor from parasite H. contortus; actives 1.4% (n = 370,000); activation, % at 6.8 µM; AID 652067; HEK293 hcDAF-12 lit1-tk-luc reporter, luminescence; 0% DMSO, 100% Δ7-dafachronic acid;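 active = activation above the mean of all tested compounds plus 3 SD, cut at about 5.5% in these data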
SMARCA2 activ: SMARCA2 function activation, primary screen; activation, % at 9.1 µM; MG213 cells, MMTV-luciferase reporter, dexamethasone, overnight; AID 652017; actives 1% (n = 370,000); in the data active = activation above about 7.8%
DAX1 inh-2: inhibits human nuclear receptor DAX1; inhibition, % at 6.75 µM; P51843; HEK293 Gal4-DAX1 luciferase reporter, luminescence; actives 0.99% (n = 340,000);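 active = inhibition above the mean over all tested compounds plus 3 SD, cut at about 4.2% in these data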;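 note: inhibition shows as a rise in luminescence from relieved DAX1 repression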
DAX1 conf: NR0B1 (human) inhibition, confirmation; shares compounds with DAX1 inh-1; HEK293T StAR-promoter luciferase reporter, SF-1/DAX-1 repression; inhibition, % at 6.8 µM; actives 87% (n = 2,400); AID 652134;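 active = inhibition above the average of every tested compound plus 3 SD, cut at about 3.8% in these data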;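 note: active compounds raise luminescence by relieving repression of the StAR reporter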
Target sequence (P51843 whole entry, looked up): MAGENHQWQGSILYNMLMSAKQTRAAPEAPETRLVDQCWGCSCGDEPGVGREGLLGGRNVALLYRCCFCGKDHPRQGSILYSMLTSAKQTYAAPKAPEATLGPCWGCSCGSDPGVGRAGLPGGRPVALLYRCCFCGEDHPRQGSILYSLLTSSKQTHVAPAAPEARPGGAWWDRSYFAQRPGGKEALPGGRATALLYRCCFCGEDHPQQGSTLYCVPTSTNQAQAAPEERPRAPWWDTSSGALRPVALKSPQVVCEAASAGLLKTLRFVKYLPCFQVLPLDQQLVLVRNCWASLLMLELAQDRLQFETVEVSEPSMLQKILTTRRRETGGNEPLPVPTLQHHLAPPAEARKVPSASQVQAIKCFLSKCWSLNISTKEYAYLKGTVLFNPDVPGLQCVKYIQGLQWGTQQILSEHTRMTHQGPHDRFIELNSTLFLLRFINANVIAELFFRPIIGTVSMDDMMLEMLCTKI
SF1 mutant ctr: counter-screen for DAX1 inhibitors: nonselective inhibitors with SF-1 AF2 mutant. AID 652136. inhibition, % at 6.8 µM. actives 78% (n = 2,400). HEK293 StAR-luciferase, luminescence. shares compounds with DAX1 inh-1;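 active = inhibition above the mean of all tested compounds plus 3 SD, cut at about 3% in these data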
SMARCA2 act conf: SMARCA2 activation, confirmation screen; shares compounds with SMARCA2 activ; MG213 cells, MMTV-luciferase with dexamethasone, luminescence, overnight; MG213 cells expressing E1A, Rb sequestered; DMSO wells 0%, reference activator 100%; activation, % at 9.1 µM; actives 30% (n = 3,500); AID 652260;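 active = activation above its plate's cutoff, the mean activation of tested wells plus 3 SD, cut at about 7.9% in these data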
VP16 Luc act: counter-screen for SMARCA2 activators: GAL4-VP16 luciferase reporter activation | AID 686939 | activation, % at 9.1 µM | actives 41% (n = 3,500) | shares compounds with SMARCA2 activ | HEK293 GAL4-VP16 pG5luc reporter, luciferase luminescence; scaled: DMSO wells 0%, SAHA wells 100%;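 active = activation above the solvent-only control well mean plus 3 SD, averaged across control plates, cut at about 5.2% in these data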
LXR ag: counter-screen for hcDAF-12 agonists: agonists of human LXR-beta | shares compounds with hcDAF12 agonist | HEK293 Gal4-LXR tk-luc reporter, luminescence, 24 h; normalized: DMSO 0%, positive control 100% | activation, % at 6.8 µM | 3,400 tested, under 10 active | AID 743027;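 active = mean percent activation of the reporter above a cutoff set as the average over tested compounds plus their standard deviation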
hcDAF12 ag: confirmation of H. contortus DAF-12 agonists; actives 61% (n = 3,400); AID 743032; activation, % at 6.8 µM; shares compounds with hcDAF12 agonist; HEK293 hcDAF-12 lit1-tk-luc reporter, luminescence; % of Δ7-dafachronic acid response;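 active = mean activation across triplicate tests above the threshold derived from the earlier primary screen, cut at about 5.5% in these data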
Numbers stand for hits.

What do the screens show for `N#CCC(=O)c1sccc1-n1cccc1`?
DAX1 inh-1: inactive; ssDAF12 agonist: inactive; hgDAF12 agonist: inactive; hcDAF12 agonist: inactive; SMARCA2 activ: inactive; DAX1 inh-2: inactive

What do the screens show for `O=[N+]([O-])c1cccc(NC(=S)N2CCc3ccccc3C2)c1`?
DAX1 inh-1: inactive; ssDAF12 agonist: inactive; hgDAF12 agonist: inactive; hcDAF12 agonist: inactive; SMARCA2 activ: inactive; DAX1 inh-2: inactive

How did Cc1cc(C)c2nc(NC(=O)c3ccco3)sc2c1 do in these assays?
DAX1 inh-1: 19; ssDAF12 agonist: 1.0; hgDAF12 agonist: inactive; hcDAF12 agonist: 6.6; SMARCA2 activ: inactive; DAX1 inh-2: inactive; DAX1 conf: 13; SF1 mutant ctr: inactive; LXR ag: inactive; hcDAF12 ag: 9.2

What do the screens show for `COc1ccc(C(=O)N=c2sc3ccccc3n2C)cc1`?
DAX1 inh-1: 5.8; ssDAF12 agonist: 2.8; hgDAF12 agonist: 16; hcDAF12 agonist: 13; SMARCA2 activ: inactive; DAX1 inh-2: 4.7; DAX1 conf: 11; SF1 mutant ctr: 7.0; LXR ag: inactive; hcDAF12 ag: 19

What do the screens show for `COc1cc(Cl)cc(/C=C/c2ccc3cccc(O)c3n2)c1OC`?
DAX1 inh-1: inactive; ssDAF12 agonist: inactive; hgDAF12 agonist: inactive; hcDAF12 agonist: inactive; SMARCA2 activ: inactive; DAX1 inh-2: inactive

What do the screens show for `CCOC(=O)C1=C(Nc2ccccc2)CSC1`?
DAX1 inh-1: inactive; ssDAF12 agonist: inactive; hgDAF12 agonist: inactive; hcDAF12 agonist: inactive; SMARCA2 activ: inactive; DAX1 inh-2: inactive

How did O=C(Nc1ccccn1)c1sc2cccc(F)c2c1Cl do in these assays?
DAX1 inh-1: 8.4; ssDAF12 agonist: 1.1; hgDAF12 agonist: 19; hcDAF12 agonist: 14; SMARCA2 activ: inactive; DAX1 inh-2: inactive; DAX1 conf: 8.5; SF1 mutant ctr: inactive; LXR ag: inactive; hcDAF12 ag: 18

What do the screens show for `Cc1ccnc(NC(=O)Cc2ccc(-c3ccccc3)cc2)c1`?
DAX1 inh-1: 15; ssDAF12 agonist: 1.3; hgDAF12 agonist: 34; hcDAF12 agonist: 9.9; SMARCA2 activ: 42; DAX1 inh-2: inactive; DAX1 conf: 21; SF1 mutant ctr: inactive; SMARCA2 act conf: 37; VP16 Luc act: 9.1; LXR ag: inactive; hcDAF12 ag: 9.6

Results for N#CCSc1ccc2nc(-c3ccccc3)cn2n1 ?
DAX1 inh-1: 7.1; ssDAF12 agonist: 1.0; hgDAF12 agonist: inactive; hcDAF12 agonist: 7.5; SMARCA2 activ: inactive; DAX1 inh-2: inactive; DAX1 conf: 5.8; SF1 mutant ctr: 4.7; LXR ag: inactive; hcDAF12 ag: 8.1

Results for O=C(OCc1nc2ccccc2s1)c1ccco1 ?
DAX1 inh-1: 4.9; ssDAF12 agonist: inactive; hgDAF12 agonist: 11; hcDAF12 agonist: 9.1; SMARCA2 activ: inactive; DAX1 inh-2: inactive; DAX1 conf: 7.4; SF1 mutant ctr: 4.7; LXR ag: inactive; hcDAF12 ag: 8.6

Results for COc1ccc(C(=O)NC(=O)Nc2cc(C)ccn2)cc1 ?
DAX1 inh-1: 6.6; ssDAF12 agonist: inactive; hgDAF12 agonist: inactive; hcDAF12 agonist: 7.7; SMARCA2 activ: 12; DAX1 inh-2: inactive; DAX1 conf: inactive; SF1 mutant ctr: inactive; SMARCA2 act conf: inactive; VP16 Luc act: inactive; LXR ag: inactive; hcDAF12 ag: inactive

How did O=C(Nc1cccc([N+](=O)[O-])c1)c1ccc(-c2ccccc2)cc1 do in these assays?
DAX1 inh-1: inactive; ssDAF12 agonist: inactive; hgDAF12 agonist: inactive; hcDAF12 agonist: inactive; SMARCA2 activ: inactive; DAX1 inh-2: inactive

What do the screens show for `COc1ccc(S(=O)(=O)N2CCCCCC2)cc1`?
DAX1 inh-1: inactive; ssDAF12 agonist: inactive; hgDAF12 agonist: inactive; hcDAF12 agonist: inactive; SMARCA2 activ: inactive; DAX1 inh-2: inactive

What do the screens show for `CCOC(=O)Cc1nc(N2CCN(CCN)CC2)c2c(C)c(C(=O)OCC)sc2n1`?
DAX1 inh-1: inactive; ssDAF12 agonist: inactive; hgDAF12 agonist: inactive; hcDAF12 agonist: inactive; SMARCA2 activ: inactive

How did O=C1Cc2c([nH]c3ccc(Br)cc23)-c2ccccc2N1 do in these assays?
DAX1 inh-1: 7.5; ssDAF12 agonist: inactive; hgDAF12 agonist: 11; hcDAF12 agonist: 11; SMARCA2 activ: 9.2; DAX1 inh-2: inactive; DAX1 conf: 6.4; SF1 mutant ctr: inactive; SMARCA2 act conf: 19; VP16 Luc act: inactive; LXR ag: inactive; hcDAF12 ag: 8.5

How did COc1ccc(OC)c(C(=O)NC(CC(N)=O)c2ccc(N3CCN(c4ccc(F)cc4)CC3)c([N+](=O)[O-])c2)c1 (centres undefined) do in these assays?
DAX1 inh-1: inactive; ssDAF12 agonist: inactive; hgDAF12 agonist: inactive; hcDAF12 agonist: inactive; SMARCA2 activ: inactive; DAX1 inh-2: inactive

What do the screens show for `O=C(CCN1C(=O)C2CCCCC2C1=O)Nc1nc2ccc(F)cc2s1` (centres undefined)?
DAX1 inh-1: 4.7; ssDAF12 agonist: inactive; hgDAF12 agonist: inactive; hcDAF12 agonist: 6.9; SMARCA2 activ: inactive; DAX1 inh-2: inactive; DAX1 conf: 13; SF1 mutant ctr: 3.5; LXR ag: inactive; hcDAF12 ag: 15

What do the screens show for `Cc1cccc(N/C=C/C(=O)c2cccs2)c1C`?
DAX1 inh-1: 6.3; ssDAF12 agonist: 2.9; hgDAF12 agonist: 13; hcDAF12 agonist: 15; SMARCA2 activ: inactive; DAX1 inh-2: inactive; DAX1 conf: 14; SF1 mutant ctr: 7.3; LXR ag: inactive; hcDAF12 ag: 21
